Measurements as given in PubChem BioAssay.
Activity calls are given as the source filed them. No rule for the calls is given here.

Each compound was assayed against Pantothenate synthetase (Mycobacterium tuberculosis (strain ATCC 25618 / H37Rv)) (UniProt P9WIL5) (assay: Recombinant Mtb pantothenate synthetase (PanC) inhibitors, coupled enzyme, confirmatory (AID 375;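 also: 0% = full reaction with vehicle and 100% = no enzyme background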)). Conditions: coupled enzyme assay; at 10 µM, stronger effect = higher value.
Chain of Pantothenate synthetase (Mycobacterium tuberculosis (strain ATCC 25618 / H37Rv)) (P9WIL5 whole entry, looked up): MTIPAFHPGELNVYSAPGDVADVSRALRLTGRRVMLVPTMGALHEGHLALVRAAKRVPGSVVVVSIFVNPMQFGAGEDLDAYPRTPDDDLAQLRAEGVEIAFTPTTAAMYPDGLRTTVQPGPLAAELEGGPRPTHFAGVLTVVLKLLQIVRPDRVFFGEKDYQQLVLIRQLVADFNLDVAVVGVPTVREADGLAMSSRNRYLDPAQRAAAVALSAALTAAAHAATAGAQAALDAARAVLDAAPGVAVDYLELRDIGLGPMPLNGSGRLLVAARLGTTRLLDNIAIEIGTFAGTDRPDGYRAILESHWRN

| Compound | inhibition |
| --- | --- |
| COc1ccc(C2c3sc(=O)[nH]c3SC3C4CCC(C4)C23)cc1 (centres undefined) | 7% (inactive) |
| Cc1ccc(-n2ncc(C(=O)N3CCc4ccccc4C3)c2NC(=O)c2ccco2)cc1C | 0% (inactive) |
| Cc1cc2ccccc2c(=O)n1CC(=O)N(C)c1ccc(F)cc1 | 0% (inactive) |
| CCN1CCN(Cc2c(C)[nH]c3ccc(OC)cc3c2=O)CC1 | 1% (inactive) |
| CCNc1ccc(C(=O)OCC)cc1NC(=O)c1cc(S(=O)(=O)N2CCOCC2)ccc1C | 2% (inactive) |
| O=c1c2cnn(-c3ccccc3)c2ncn1/N=C/c1ccncc1 | 5% (inactive) |
| CCOC(=O)CSC1=C(C#N)C(=O)NC(c2ccc(OC)c(OC)c2)S1 (centres undefined) | 16% (inactive) |
| CCOc1ccc(C2C(C#N)=C(N)Oc3cc(C)n(Cc4ccco4)c(=O)c32)cc1OC (centres undefined) | 2% (inactive) |
| CC(C(=O)OCn1nnc2ccccc2c1=O)N1C(=O)c2ccccc2C1=O (centres undefined) | 0% (inactive) |
| CC(C)(C)OC(=O)N1CC(O)CC1C(=O)OCC(=O)c1ccc(Cl)cc1 (centres undefined) | 0% (inactive) |
| O=C(c1cc2nc(-c3ccco3)cc(C(F)(F)F)n2n1)N1CCN(c2ccccn2)CC1 | 6% (inactive) |
| Cc1cccc(C)c1OCc1nnc(SCC(=O)Nc2ccccc2F)o1 | 0% (inactive) |
| CC(C)n1c(CN2CCN(C)CC2)nc2c1c(=O)n(C)c(=O)n2C | 0% (inactive) |
| CCSc1nc2c(c(=O)n(C)c(=O)n2C)n1Cc1ccc(Cl)cc1 | 4% (inactive) |
| C=CCn1c(SCC(=O)C(C)(C)C)nnc1-c1ccccn1 | 3% (inactive) |
| CCn1c(SCc2nc3ccccc3c(=O)[nH]2)nnc1-c1cccnc1 | 4% (inactive) |
| Cc1ccc2c(c1)NC(=O)C(CC(=O)NC1CCCCC1C)O2 (centres undefined) | 11% (inactive) |
| COc1ccccc1CC(NC(C)=O)C(=O)NC1CCN(c2nnnn2-c2ccccc2)CC1 (centres undefined) | 0% (inactive) |
| O=C1c2ccccc2S(=O)(=O)N1CC(O)Cn1c2ccccc2c2ccccc21 (centres undefined) | 0% (inactive) |
| CC1(C)S[C@@H]2[C@H](NC(=O)[C@H](C(=O)O)c3ccsc3)C(=O)N2[C@H]1C(=O)O | 5% (inactive) |

| Compound | inhibition |
| --- | --- |
| COc1ccc(-c2cc(C(F)(F)F)nc(SCCC(=O)N3CCOCC3)n2)cc1 | 1% (inactive) |
| CC(=O)N(C)C1(c2nnnn2CCOC(=O)Nc2cccc3ccccc23)CCCC1 | 0% (inactive) |
| COc1cccc(C2=NOC(C(=O)N3CCN(c4ccccc4)CC3)C2)c1OC (centres undefined) | 1% (inactive) |
| CCN(C(=O)c1cc(Cl)ccc1OC)c1ccccc1 | 0% (inactive) |
| Cc1cc(C)c(NC(=O)C2CCCN2CCO)c(C)c1 (centres undefined) | 0% (inactive) |
| COCCNC(=O)CN(C)S(=O)(=O)c1ccc(Br)cc1 | 0% (inactive) |
| CC1(C)CC(=O)c2c(O)cc(O)cc2O1 | 3% (inactive) |
| O=C(O)C1CCCCC1C(=O)Nc1ccccn1 (centres undefined) | 0% (inactive) |
| CCOC(=O)Cc1csc(NC(=O)CSc2nnc(-c3ccncc3)n2Cc2ccco2)n1 | 0% (inactive) |
| CCn1c(SCC(=O)Nc2ccc(C(C)=O)cc2)nc2ccccc21 | 3% (inactive) |
| CCN(CC)C(=O)c1ccc(CS(=O)(=O)c2ccc(OC)cc2)o1 | 1% (inactive) |
| CC(C(=O)Nc1ccccc1-c1ccccc1)N1CCOCC1 (centres undefined) | 1% (inactive) |
| O=C(CCCCn1c(=O)[nH]c2ccsc2c1=O)NCc1cccnc1 | 5% (inactive) |
| COc1cccc2c1C(=O)c1c(O)c3c(c(O)c1C2=O)C[C@@](O)(C(=O)CO)C[C@@H]3O[C@H]1C[C@H](N)[C@H](O)[C@H](C)O1 | 5% (inactive) |
| COc1cccc(-c2nnc(NC(=O)Cc3cccs3)s2)c1 | 0% (inactive) |
| COC(=O)CN1C(=O)C(O)(CC(=O)c2ccc(Cl)cc2)c2ccccc21 (centres undefined) | 0% (inactive) |
| COC(=O)c1[nH]c2cc(OC)ccc2c1NC(=O)CCN1CCCCC1 | 1% (inactive) |
| O=C(c1cc(-c2cccc(O)c2)on1)N1CCN(C(c2ccccc2)c2ccccc2)CC1 | 8% (inactive) |
| CC(C)(C)c1ccc(C(=O)Nc2cnccn2)cc1 | 2% (inactive) |
